Assay [1] can be described thus: A CellTox Green Cytotoxicity Assay to monitor cytotoxicity in HepG2 cells - 16 hour (AID 1224876). Further: nearly all actives have a fitted effect of over 45% in size. The method, boiled down:
(§1)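 HepG2 cells were seeded together with the CellTox Green dye at 600 cells/well, left 5 h at 37 C/5% CO2, then given compounds in DMSO. Fluorescence from dye bound to dead-cell DNA was read repeatedly over 40 h of treatment at 37 C.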

The nature of assay [2]: qHTS RealTime-Glo MT Cell Viability Assay in HepG2 cells - 32 hour (AID 1224877). Further: nearly all actives have a fitted effect of over 55% in size. The gist of the method:
(§2)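 Luminescence read-out: viable HepG2 cells reduce a prosubstrate to a NanoLuc substrate, giving a signal proportional to live cell number. Reads taken at 0, 8, 16, 24, 32 and 40 h of compound exposure at 37 C.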

A short description of assay [3]: A CellTox Green Cytotoxicity Assay to monitor cytotoxicity in HepG2 cells - 24 hour (AID 1224878). Further: nearly all actives have a fitted effect of over 45% in size. The method, boiled down: as §1
Assay [4] can be described thus: A CellTox Green Cytotoxicity Assay to monitor cytotoxicity in HepG2 cells - 40 hour (AID 1224879). Further: nearly all actives have a fitted effect of over 40% in size. The method, boiled down:
as §1

Assay [5] is described as follows: qHTS RealTime-Glo MT Cell Viability Assay in HEK293 cells - 0 hour (AID 1224880). Further: top concentration of the series differs between compounds; nearly all actives have a fitted effect of over 45% in size. The gist of the method: (§3)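 HEK293 cells mixed with RealTime-Glo reagents (NanoLuc plus cell-permeant prosubstrate) at 600 cells/well, preincubated 5 h at 37 C/5% CO2, then given 23 nL compound in DMSO. Nonlytic luminescence from viable cells was read at 0, 8, 16, 24, 32 and 40 h.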

Assay [6] can be described thus: A CellTox Green Cytotoxicity Assay to monitor cytotoxicity in HEK293 cells - 32 hour (AID 1224881). Further: nearly all actives have a fitted effect of over 40% in size. The method, boiled down:
(§4)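 HEK293 cells premixed with CellTox Green dye were seeded at 600 cells/well and left 5 h at 37 C/5% CO2 before pin transfer of 23 nL compound in DMSO. Fluorescence from dye bound to dead-cell DNA was read during 40 h treatment.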

Assay [7] is described as follows: A CellTox Green Cytotoxicity Assay to monitor cytotoxicity in HepG2 cells - 0 hour (AID 1224882). Further: nearly all actives have a fitted effect of over 35% in size. The method, boiled down:
as §1

Assay [8] can be described thus: A CellTox Green Cytotoxicity Assay to monitor cytotoxicity in HepG2 cells - 32 hour (AID 1224883). Further: nearly all actives have a fitted effect of over 50% in size. The method, boiled down:
as §1

A short description of assay [9]: A CellTox Green Cytotoxicity Assay to monitor cytotoxicity in HEK293 cells - 8 hour (AID 1224884). Further: nearly all actives have a fitted effect of over 35% in size. Further: potency means the concentration at half of the fitted maximal effect. The gist of the method:
as §4

Assay [10] in a line: qHTS RealTime-Glo MT Cell Viability Assay in HepG2 cells - 16 hour (AID 1224885). Further: nearly all actives have a fitted effect of over 50% in size. The gist of the method:
as §2
(In general: Quantitative high-throughput screening tests each substance at several concentrations.)

The nature of assay [11]: qHTS RealTime-Glo MT Cell Viability Assay in HEK293 cells - 24 hour (AID 1224886). Further: top concentration of the series differs between compounds; nearly all actives have a fitted effect of over 50% in size. The method, boiled down:
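Nonlytic real-time viability readout: viable cells convert prosubstrate to NanoLuc substrate, giving luminescence proportional to live cell number. HEK293, 600 cells/well, compound added after 5 h, continuous culture at 37 C.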

The nature of assay [12]: qHTS RealTime-Glo MT Cell Viability Assay in HEK293 cells - 8 hour (AID 1224887). Further: top concentration of the series differs between compounds; nearly all actives have a fitted effect of over 50% in size. The gist of the method:
as §3

Assay [13] in a line: A CellTox Green Cytotoxicity Assay to monitor cytotoxicity in HEK293 cells - 16 hour (AID 1224888). Further: nearly all actives have a fitted effect of over 35% in size. The method, boiled down: as §4
Assay [14] is described as follows: qHTS RealTime-Glo MT Cell Viability Assay in HepG2 cells - 0 hour (AID 1224889). Further: nearly all actives have a fitted effect of over 50% in size. The gist of the method: as §2
A short description of assay [15]: qHTS assay to identify small molecule antagonists of the estrogen receptor alpha (ER-alpha) signaling pathway using the BG1 cell line in the presence of 0.1 nM 17-beta-estradiol - cell viability counter screen (AID 1259241). Further: nearly all actives have a fitted effect of over 40% in size. The method, boiled down:
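Estradiol-stimulated (0.1 nM) VM7Luc4E2 cells exposed to compounds 22 hr; viability measured by fluorescence of cleaved CellTiter-Fluor substrate after 30 min.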

The nature of assay [16]: qHTS assay to identify small molecule antagonists of the androgen receptor (AR) signaling pathway using the MDA cell line in the presence of 0.5 nM R1881 - cell viability counter screen (AID 1259242). Further: nearly all actives have a fitted effect of over 45% in size. The method, boiled down:
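MDA-kb2 cells (human breast carcinoma, stably carrying MMTV-luciferase reporter) were exposed to compounds with 0.5 nM R1881 (final) for 16 hr at 37C, 0% CO2; viability then read as live-cell protease fluorescence (CellTiter-Fluor, 30 min) in the same wells.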

Assay [17] deals with Estrogen receptor (Homo sapiens) (UniProt P03372). The experiment in a line: qHTS assay to identify small molecule antagonists of the estrogen receptor alpha (ER-alpha) signaling pathway using the BG1 cell line in the presence of 0.1 nM 17-beta-estradiol (AID 1259244). Further: nearly all actives have a fitted effect of over 50% in size. The gist of the method: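 VM7Luc4E2 cells (endogenous full-length ER-alpha, stable 4xERE-luciferase) were grown 5 days in phenol red-free medium with charcoal-stripped FBS, then exposed 22 h at 37C to compounds plus 0.1 nM (final) 17beta-estradiol; ONE-Glo luminescence read-out.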
Sequence of Estrogen receptor (Homo sapiens) (P03372 whole entry, looked up): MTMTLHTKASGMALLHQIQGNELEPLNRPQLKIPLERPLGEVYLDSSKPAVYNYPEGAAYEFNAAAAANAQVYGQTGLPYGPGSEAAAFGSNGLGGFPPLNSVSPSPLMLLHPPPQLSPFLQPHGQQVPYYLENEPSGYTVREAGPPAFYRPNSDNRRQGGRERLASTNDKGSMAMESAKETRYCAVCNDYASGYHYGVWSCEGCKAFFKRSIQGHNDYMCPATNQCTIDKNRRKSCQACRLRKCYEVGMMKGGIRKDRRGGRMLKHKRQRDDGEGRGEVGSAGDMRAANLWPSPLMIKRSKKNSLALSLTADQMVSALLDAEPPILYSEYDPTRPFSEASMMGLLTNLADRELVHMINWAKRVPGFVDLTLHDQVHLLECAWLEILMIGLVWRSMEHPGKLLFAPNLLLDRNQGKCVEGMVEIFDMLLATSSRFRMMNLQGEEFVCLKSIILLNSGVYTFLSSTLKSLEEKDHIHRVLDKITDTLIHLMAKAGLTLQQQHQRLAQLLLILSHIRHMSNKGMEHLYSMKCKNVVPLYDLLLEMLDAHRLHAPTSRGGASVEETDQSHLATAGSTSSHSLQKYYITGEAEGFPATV

The nature of assay [18]: A CellTox Green Cytotoxicity Assay to monitor cytotoxicity in HepG2 cells - 8 hour (AID 1224890). Further: nearly all actives have a fitted effect of over 45% in size. The gist of the method:
as §1

Assay [19] concerns the target Androgen receptor (Homo sapiens) (UniProt P10275). Put plainly: qHTS assay to identify small molecule antagonists of the androgen receptor (AR) signaling pathway using the MDA cell line in the presence of 0.5 nM R1881 (AID 1259243). Further: nearly all actives have a fitted effect of over 50% in size. The gist of the method:
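MDA-kb2 human breast carcinoma cells carrying an MMTV-luciferase reporter (AR- and GR-responsive) were plated, rested 5 hr at 37C, dosed with compounds, then stimulated with 0.5 nM R1881 (final) for 16 hr; luminescence was read after ONE-Glo.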

Assay [20] in a line: qHTS assay to identify small molecule phospholipidosis (PLD) inducers (AID 1259344; active means well fitted curve in the direction sought with a large enough effect; an effect the other way counts as inactive or inconclusive). The method, boiled down:
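Quantitative HTS in HepG2: compound plus LipidTOX Red dye for 24 h, paraformaldehyde fixation with Hoechst 33342, widefield high-content imaging; amiodarone as positive and DMSO as negative control.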

The structures appear in SMILES notation. Records with an inconclusive call do not appear. The source made the active and inactive calls. Unless noted, the call rests on the fitted dose curve; in most records, active means well fitted curve in the direction sought with a large enough effect in the repeat runs; inconclusive means weak or mixed curves; inactive means no such curve, though single readings can be large; an effect the other way counts as inactive or inconclusive.
On the % scale 0 is the no-effect control and ±100 the full control effect.

Sequence of Androgen receptor (Homo sapiens) (P10275 whole entry, looked up): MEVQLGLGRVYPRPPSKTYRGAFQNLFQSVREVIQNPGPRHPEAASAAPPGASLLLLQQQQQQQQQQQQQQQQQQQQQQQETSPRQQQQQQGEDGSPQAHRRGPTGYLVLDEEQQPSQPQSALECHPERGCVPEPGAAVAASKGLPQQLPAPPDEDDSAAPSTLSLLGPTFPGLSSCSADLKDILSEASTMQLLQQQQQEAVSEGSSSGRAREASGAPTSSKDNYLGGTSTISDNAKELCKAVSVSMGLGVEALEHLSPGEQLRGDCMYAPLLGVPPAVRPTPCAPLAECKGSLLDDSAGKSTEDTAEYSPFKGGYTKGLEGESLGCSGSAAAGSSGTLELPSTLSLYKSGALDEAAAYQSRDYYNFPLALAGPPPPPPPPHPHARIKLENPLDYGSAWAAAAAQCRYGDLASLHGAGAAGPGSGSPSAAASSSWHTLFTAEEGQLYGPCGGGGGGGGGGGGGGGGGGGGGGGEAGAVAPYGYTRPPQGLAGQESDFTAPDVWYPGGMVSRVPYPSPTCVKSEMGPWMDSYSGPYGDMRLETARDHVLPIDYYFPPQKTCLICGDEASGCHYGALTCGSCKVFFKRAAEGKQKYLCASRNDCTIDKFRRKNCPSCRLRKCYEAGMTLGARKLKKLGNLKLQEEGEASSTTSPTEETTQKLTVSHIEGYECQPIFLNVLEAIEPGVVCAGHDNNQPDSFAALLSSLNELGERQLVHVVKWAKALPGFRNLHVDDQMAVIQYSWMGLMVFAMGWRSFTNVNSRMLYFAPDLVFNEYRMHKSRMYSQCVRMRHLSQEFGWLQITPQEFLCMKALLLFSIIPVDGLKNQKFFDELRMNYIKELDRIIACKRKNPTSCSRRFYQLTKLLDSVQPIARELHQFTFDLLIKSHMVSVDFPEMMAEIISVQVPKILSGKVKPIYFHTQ

In the case of `C1=C\CC/C=C\CC/1`, the Potency result in assay [1], in assay [3], in [4], in [6], in assay [7] and in [8] was “inactive” in each case. Besides, the Potency entry in assay [11], in assay [12], in [13], in assay [14], in assay [15] and in assay [16] was “inactive” in each case. Besides, in assay [17], the Potency result was “inactive”. Further, the compound was called inactive in [2], in assay [5] and in assay [10]. Also, the Potency in assay [9] is 4.07 µM (active).
Turning to `O=S(=O)(O)SSS(=O)(=O)O`, the Potency entry in assay [1], in assay [3], in assay [4], in assay [6], in [7] and in assay [8] was “inactive” throughout. For the same compound, the Potency result in assay [9], in assay [11], in assay [12], in assay [13], in assay [14] and in assay [18] was “inactive” throughout. In assay [16], the Potency result was “inactive”. For the same compound, the call in assay [2], in assay [5], in [10] and in [19] was inactive.
With `O=c1[nH]c(=O)c2[nH]c(=O)[nH]c2[nH]1`, the cytotoxicity increase in assay [1] is -0.724% [at 6.97 µM] (inactive); in assay [4] it was 1.9% [at 6.97 µM] (inactive); in assay [6], -13.1% [at 6.97 µM] (inactive); in assay [8], -0.415% [at 6.97 µM] (inactive); in assay [9], -15.5% [at 6.97 µM] (inactive); in assay [18], 1.39% [at 6.97 µM] (inactive). Moreover, the activity change, negative = cytotoxic in assay [2] was 0.932% [at 6.97 µM] (inactive); in assay [10], 0.919% [at 6.97 µM] (inactive). Further, the cytotoxicity in assay [3] was -0.222% [at 6.97 µM] (inactive); in assay [7], -5.08% [at 6.97 µM] (inactive). For the same compound, the activity change, negative = cytotoxicity is 1.84% [at 6.97 µM] (inactive) in assay [5], 8.57% [at 6.97 µM] (inactive) in [11], 9.35% [at 6.97 µM] (inactive) in assay [12] and -4.02% [at 6.97 µM] (inactive) in assay [14]. Also, the activity change in assay [13] was -15.6% [at 6.97 µM, hits give high values] (inactive). The viability change, negative = cytotoxic in assay [16] is -0.67% [at 8.39 µM] (inactive). The activity change, negative = inhibition in assay [17] was -0.565% [at 8.39 µM] (inactive). In assay [20], the outcome was inactive.
Consider `O=C1OC(=O)c2ccccc21`, for which the Potency result in [1], in assay [3], in assay [4], in [6], in assay [7] and in [8] was “inactive” each time. Further, the Potency entry in assay [9], in assay [11], in assay [12], in [13], in assay [14] and in assay [15] was “inactive” in each case. The Potency entry in assay [16] and in assay [17] was “inactive” throughout. In addition, the compound was called inactive in assay [2], in assay [5] and in assay [10].
As to `COc1cc([N+](=O)[O-])ccc1N`, the Potency entry in assay [1], in [3], in [4], in assay [6], in assay [7] and in assay [8] was “inactive” throughout. The Potency result in assay [9], in assay [11], in [12], in assay [13], in assay [14] and in assay [18] was “inactive” throughout. The compound was classed as inactive in assay [2], in assay [5], in [10] and in assay [19].
As to `CC(=O)Nc1ccc(C)cc1`, the Potency result in assay [1], in assay [3], in [4], in assay [6], in assay [7] and in [8] was “inactive” each time. The Potency entry in assay [9], in [11], in [12], in assay [13], in assay [14] and in [15] was “inactive” each time. In assay [16], the Potency entry was “inactive”. Moreover, the outcome in assay [2], in [5] and in [10] was inactive.
For `O=C(O)c1ccc(OCCN2CCCCC2)cc1`, the Potency entry in assay [1], in assay [3], in assay [4], in assay [6], in [7] and in assay [8] was “inactive” throughout. Further, the Potency result in [9], in assay [11], in [12], in assay [13], in [14] and in assay [18] was “inactive” throughout. For the same compound, the Potency result in [16] is “inactive”. The compound was called inactive in [2], in assay [5], in assay [10] and in assay [19].
For the compound `CCc1nccnc1C`, the Potency result in [1], in assay [3], in [4], in [6], in assay [7] and in [8] was “inactive” throughout. Moreover, the Potency entry in assay [9], in assay [11], in assay [12], in [13], in [14] and in assay [15] was “inactive” throughout. Moreover, the Potency result in assay [16] and in assay [17] was “inactive” in each case. For the same compound, the result in assay [2], in assay [5] and in assay [10] was inactive.
Turning to `O=C(c1ccc2c(c1)C(=O)OC2=O)c1ccc2c(c1)C(=O)OC2=O`, the Potency result in assay [1], in assay [3], in assay [4], in assay [6], in assay [7] and in [8] was “inactive” each time. Moreover, the Potency entry in [9], in [11], in assay [12], in assay [13], in [14] and in [15] was “inactive” in each case. Moreover, the Potency entry in assay [16] was “inactive”. For the same compound, the compound was called inactive in assay [2], in assay [5] and in assay [10].
For `O=C1CC[C@H](C(=O)N2CCCCC2)N1`, the Potency entry in [1], in assay [3], in assay [4], in assay [6], in assay [7] and in [8] was “inactive” in each case. The Potency result in assay [9], in assay [11], in [12], in [13], in [14] and in assay [18] was “inactive” in each case. Also, the Potency entry in assay [15] and in [17] was “inactive” throughout. In addition, the compound was classed as inactive in assay [2], in assay [5], in assay [10] and in assay [20].
`OCCCCCCCl`: the Potency result in assay [1], in assay [3], in assay [4], in assay [6], in assay [7] and in assay [8] was “inactive” in each case. For the same compound, the Potency entry in assay [9], in assay [11], in [12], in assay [13], in [14] and in assay [15] was “inactive” throughout. Besides, the Potency result in assay [16] is “inactive”. The outcome in assay [2], in [5] and in assay [10] was inactive.
Consider `C=CCOC(=O)c1ccc(C(=O)OCC=C)c(C(=O)OCC=C)c1`, for which the Potency result in assay [1], in assay [3], in assay [4], in assay [6], in assay [7] and in assay [8] was “inactive” throughout. Besides, the Potency result in [9], in [11], in assay [12], in [13], in assay [14] and in assay [18] was “inactive” throughout. For the same compound, the Potency result in assay [16] was “inactive”. Further, the call in [2], in assay [5] and in assay [10] was inactive.
On to `CC(C)c1ccccc1O`, for which the Potency result in assay [1], in assay [3], in assay [4], in assay [6], in assay [7] and in [8] was “inactive” throughout. In addition, the Potency result in assay [9], in assay [11], in [12], in assay [13], in [14] and in assay [15] was “inactive” in each case. The compound was called inactive in assay [2], in assay [5] and in assay [10].

The values are drawn from PubChem BioAssay (Tox21).
